From ChEMBL document CHEMBL4513216, “Probing the Open Global Health Chemical Diversity Library for Multistage-Active Starting Points for Next-Generation Antimalarials” (ACS Infect Dis, 2020)
Among all 65,000 compounds or so, about 2,100 (3.2%) showed an effect of 50% or more. The median lay at about -52%. Shown is part of a subset that was picked to be rich in strong results.

system: Plasmodium falciparum; experiment: Screen against P. falciparum Asexual Blood Stage (ABS), at 5uM; type: functional, Dd2; details: tested at 5 uM

| Compound | INHIBITION [%] |
| --- | --- |
| Cc1ccc(CN2CC[C@]3(C[C@H](OCc4ccccn4)CO3)C2)o1 | 22.1 |
| CCC12CN3CC(CC)(CN(C1)C3c1[nH]c(=O)[nH]c(=O)c1C)C2=O (stereo not given) | -87.1 |
| c1cncc(-c2ccc3c(c2)CCC32CCN(Cc3ccco3)CC2)c1 | 73.9 |
| COCCN1CCc2c(cnc(-c3ccoc3)c2C(=O)O)C1 | -47.6 |
| CN1CCC(N(C)C[C@H]2CC[C@@H](Cc3ccc4occc4c3)O2)CC1 | 85.8 |
| CN1C(=O)C2(CCNCC2)c2cc(F)ccc21 | -85.9 |
| c1cc(CN2CCO[C@@H]3CNC[C@@H]32)co1 | -38.2 |
| CCOC(C)c1noc(CN(C)C(=O)C2C(C)(C)C2(C)C)n1 (stereo not given) | -124 |
| Cc1cc(C2CCC2)nc(NCCC23CCCN2CCC3)n1 | 12.6 |
| CC1(C)C(C(=O)NCCC2CN(Cc3c[nH]cn3)CCO2)C1(C)C (stereo not given) | -64.7 |
| O=C1CC2(CCN(Cc3ccncc3)C2)CN1c1cccc(F)c1 (stereo not given) | -17.3 |
| COc1ccc(CCC(=O)NCCN2CCC(c3cccs3)CC2)cc1 | 75.8 |
| COc1cccc(CNCc2ccccc2Cl)c1O | 77 |
| CCC1CCCCN1Cc1ncc(C(C)(C)C)o1 (stereo not given) | 71.2 |
| CN(C)CCN(C)C(=O)Cc1ccc2c(c1)OCCO2 | -12.9 |
| COc1nc(N2CCNCC2)ncc1Br | 23.8 |
| Cc1nc(N2C[C@H]3CNC[C@H]3C2)c2sccc2n1 | -54.7 |
| Cc1nccn1CCCN1CCCC(c2ccccc2)C1 (stereo not given) | 77.8 |
| Fc1cnc(N2CCCC3(CN(Cc4cccs4)CCO3)C2)nc1 (stereo not given) | -78.4 |
| c1cc(-c2n[nH]cc2-c2ccnc(N3CCCCCC3)n2)ccn1 | 78 |
| CC(CNC(=O)c1cc(Cl)ccc1I)N1CCCC1 (stereo not given) | 71.1 |
| COCCN1CCCC2(CCC(=O)N2Cc2cccnc2)C1 (stereo not given) | -66.3 |
| CC(C)N1CCC2(CC1)C(=O)N(c1cccnc1)c1ccc(F)cc12 | 65.4 |
| CC(=O)N1CCOCC2(CCCNC2)C1 (stereo not given) | -96.3 |
| CCC1CCCCN1CCc1ccncc1 (stereo not given) | -81.4 |
| Cc1noc([C@@H]2C[C@H]3OCC[C@H]3N(C(C)C)C2)n1 | -89.1 |
| CC(C)NC(=O)[C@H]1CN(Cc2ccccc2)C[C@@H]1C(=O)c1ccccc1 | -90.6 |

| Compound | INHIBITION [%] |
| --- | --- |
| Cc1noc(C)c1CN1C[C@@H]2CN(C(=O)c3cnccn3)C[C@@H]2C1 | -43.4 |
| CCc1cccc2c(CC(=O)N(C)CCN(C)C)c(C)[nH]c12 | 18.4 |
| CN(Cc1ccco1)C[C@H]1OC[C@@H]2CCN(Cc3ccccn3)C[C@@H]21 | 71.1 |
| CCn1cc(CN2CCCN(C(=O)Cc3ccc(C)nc3)CC2)cn1 | -14.8 |
| c1ccc(NC[C@@H]2CCC[C@@H]3CN(Cc4cccnc4)C[C@@H]32)nc1 | 75 |
| Cc1ccc(N2CC[C@@H]3CN(Cc4c[nH]cn4)C[C@@H]3C2)nn1 | -66.7 |
| COCCNc1nc2c(c(NCc3cnc(C)c(C)c3)n1)CCNCC2 | -67.4 |
| CC1(C)CC2(CCO1)NC(=O)c1cc(Br)ccc1-n1nnnc12 (stereo not given) | -59.6 |
| CN(C)CCN1CCC2[C@@H]1CCN2Cc1ccc2c(c1)OCO2 (stereo not given in full) | 72.5 |
| Cc1nc2c(c(NCc3nc4ccccc4s3)n1)CCNCC2 | 71.3 |
| CO[C@H]1CN(C(C)C)C[C@@H]1NC(=O)Nc1ccc(C(F)(F)F)cc1 | 71.5 |
| O=C(N1CCCO1)[C@@]12CCO[C@@H]1CCN(Cc1cccnc1)C2 | -54.2 |
| COc1ccc(OC)c(C2SCC(=O)Nc3n[nH]cc32)c1 (stereo not given) | -130 |
| CCN(CC)CCN1CCO[C@H]2[C@@H](OCc3ccncc3)CC[C@@H]21 | -18.1 |
| O=C(c1ccc(C2CCCN2)s1)N1CCN2CCC1CC2 (stereo not given) | -75.7 |
| c1cc(NC2CC3(CCN(Cc4cc[nH]n4)C3)C2)ncn1 (stereo not given) | -152 |
| O=C1NC[C@H]2CN(C3CCOCC3)CCN12 | -118 |
| CCN1C(=O)C2(CCCCC2)NC12CCSCC2 | -40 |
| Cc1nn(C)c2ncc(S(=O)(=O)N3CCCN4CCCC4C3)cc12 (stereo not given) | -18.1 |
| COc1cc(N2CC[C@@H]3[C@@H](CC2)OCCN3CC2CC2)ncn1 | -53.8 |
| Cc1cc(CN2C[C@@H]3CC[C@H]2CN(Cc2[nH]cnc2C)C3)on1 | -63.7 |
| COCCO[C@@H]1C[C@H]2CN(C(=O)c3ccc(C)nc3)CCN2C1 | -15.2 |
| c1ccc(OC[C@]23COC[C@H]2CN(C2CCOCC2)C3)nc1 | 2.04 |
| Fc1cnc(N2CCOC3(CCN(Cc4ccsc4)CC3)C2)nc1 | 81.6 |
| CC(C)N(C)Cc1cncc2c1CCN(Cc1cccs1)C2 | 1.43 |
| CC(C)(C)c1cc(CN2C[C@@H]3CC[C@H]2CN(Cc2ccccn2)C3)n[nH]1 | 74.1 |
| Cc1oc(-c2ccco2)nc1CC(=O)N1CCN(CC(C)(C)O)CC1 | -109 |

| Compound | INHIBITION [%] |
| --- | --- |
| COc1ncc(CN2CCC3(CCCN(CC4CCC4)C3)C2)cn1 (stereo not given) | -57.4 |
| CC(C)n1[nH]c(=O)c2c1NC(=O)CSC2c1ccc(OCC(N)=O)cc1 (stereo not given) | -43.5 |
| c1cnc(N2CCOCC3(CN(Cc4ccsc4)CCO3)C2)nc1 (stereo not given) | -62.3 |
| Cc1nc(CO[C@@H]2CN(Cc3cccnc3)[C@@H]3COC[C@@H]32)cs1 | -14.2 |
| CC(=O)N1CCC2(CC1)NC(=O)[C@H]1CN(Cc3cccnc3)C[C@H]12 | -6.03 |
| c1cc(CN2CC[C@H]3C[C@H](c4nc(C5CC5)cs4)O[C@@H]3C2)ccn1 | -49.9 |
| CC(c1cn2ncsc2n1)n1cc2[nH]cccc-2c1=O (stereo not given) | -131 |
| O=C(COc1cccc(F)c1)N1C[C@@H](O)[C@H](N2CCOCC2)C1 | -17.5 |
| c1ccc(CN2C[C@@H]3CCCO[C@@H]3[C@H](Nc3ccccn3)C2)nc1 | 18.5 |
| Cc1cc(C)nc(C2CCCNC2)n1 (stereo not given) | -66.3 |
| COc1cc(C(=O)NCC2(N(C)C)CCN(C)CC2)c2ccccc2n1 | 73.6 |
| Cc1cc(Cc2ccccc2)cc(C2CCCNC2)n1 (stereo not given) | 76.1 |
| Fc1cnc(N2CCCC3(CCN(Cc4cccs4)C3)C2)nc1 (stereo not given) | 69.4 |
| CCN1c2ccc(-c3cncn3CCCn3ccnc3C)cc2CC1C (stereo not given) | 86.6 |
| Cc1cccnc1CC(C)N(C)Cc1cccs1 (stereo not given) | 81.7 |
| Cc1nc(CC(=O)N(C)C2CCCN(CCc3ccccc3)C2)cs1 (stereo not given) | -42.4 |
| c1ccc(CN2C[C@@H]3COC[C@]3(COCc3ccncc3)C2)nc1 | -47.9 |
| Cc1cc(-c2nn(C)c(Cl)c2CN2CCCCC(N)C2)no1 (stereo not given) | 70.3 |
| COc1cc(C2SCC(=O)Nc3n[nH]cc32)cc(OC)c1O (stereo not given) | -36 |
| OCCN1CCCC(c2cccc(-c3ccccc3F)n2)C1 (stereo not given) | 83.4 |
| COCCN1CCC12CCN(C(=O)Cc1cccs1)C2 (stereo not given) | -9.04 |
| Cc1csc([C@H]2C[C@H]3CN(Cc4cc(C)on4)CC[C@@H]3O2)n1 | -109 |
| CN1CCC2(COCc3cnc(-c4ccccc4)nc32)C1 (stereo not given) | -45 |
| c1ccc(OC[C@]23COC[C@H]2CN(Cc2ccoc2)C3)nc1 | 15.8 |
| Cc1ccc(O[C@@H]2C[C@H]3CN(c4ncc(F)cn4)CCN3C2)cc1 | -98.8 |
| COc1cccc(CNCc2ccc(F)cc2Cl)c1O | 79.5 |
| Cc1cc(C)c2cc(CNCc3ccco3)c3nn(C)c(=O)n3c2c1 | 75.5 |

| Compound | INHIBITION [%] |
| --- | --- |
| CNc1cc(C2CCCNC2)nc(C)n1 (stereo not given) | -80.8 |
| O=C(Cc1ccccn1)N1C[C@H]2CN(Cc3ccccn3)C[C@H]2C1 | -68.5 |
| CC(N)C(=O)N1CCC(Oc2cccc(C(F)(F)F)c2)CC1 (stereo not given) | 76.6 |
| CCOC(=O)[C@@H]1[C@@H](c2ccccc2)CN2CCN(C(=O)C3CC3)C[C@H]12 | -91.7 |
| Cc1ccc(N2CC[C@@H]3CN(Cc4cccc(C)n4)C[C@@H]3C2)nn1 | -27.5 |
| CCN1c2ccc(-c3cncn3CC(=O)NC(C)(C)C)cc2CC1C (stereo not given) | 73.2 |
| Cc1cc(CN2CC[C@H]3C[C@@H](c4nccs4)O[C@@H]3C2)no1 | -79.5 |
| COCCn1c(C(=O)NC(C(N)=O)C(C)C)cc2ccccc21 (stereo not given) | -92 |
| c1cncc(-c2ccc3c(c2)CCC32CCNCC2)c1 | 86.9 |
| Cc1cccc(CN2CCCC23CCNC3)n1 (stereo not given) | 15.6 |
| Cc1nc2c(c(NCc3cc4ccccc4s3)n1)CCNCC2 | 89.2 |
| O=C(N[C@@H]1CN[C@@H]2CCCO[C@@H]21)c1cscn1 | 14 |
| FC(F)(F)c1nc(C2CCCNC2)no1 (stereo not given) | -15.6 |
| c1ccc(CO[C@@H]2CN(Cc3ccoc3)[C@@H]3COC[C@@H]32)nc1 | -37.1 |
| CC(Cc1c(F)cccc1F)NC(=O)CSCC(N)=O (stereo not given) | -46.4 |
| CO[C@H]1CCN(Cc2ccccn2)[C@@H]2CN(Cc3ccco3)C[C@H]12 | 67.7 |
| O=C1[C@@H]2CCN(Cc3ccoc3)C[C@@H]2OCCN1c1cccnc1 | 23.5 |
| Cc1cc(Cc2cccc(C(F)(F)F)c2)cc(C2CCCNC2)n1 (stereo not given) | 93.9 |
| Cc1noc(C)c1CN1C[C@@H]2COC[C@H](C(=O)N3CCCO3)[C@@H]2C1 | -23.5 |
| CC(Nc1ncnc2c1CCNC2)c1ccc2c(c1)CCCC2 (stereo not given) | 71.2 |
| O=S1(=O)C[C@@H]2[C@H](C1)N(Cc1ncc[nH]1)CCN2Cc1cccnc1 | -89.75 |
| CCn1cc(CN2CCCC(COc3ccc(F)cc3)C2)cn1 (stereo not given) | 75.5 |
| Cc1noc(CN2CC=C(c3c[nH]c4ncccc34)CC2)n1 | -31.2 |
| CN(C)c1ncc2c(c1C(=O)O)CCN(Cc1ccco1)C2 | -111 |
